In the supplement of paper PMC10849652:
Targets with a hit are over-represented here; the source holds about 7,900 in all. About 0.6% of all pairs of compound and target were hits.

These targets were tested with C1CN(CCC1(CC2=CC=C(C=C2)Cl)N)C3=NC=NC4=C3C=CN4 (assay: log2 fold change, soluble protein after heating vs DMSO (PISA); higher = thermal stabilisation; K562 cells, 10 uM, 30 min; active = over 0.2 and 3.5 SD of the protein, either way, in both replicates (recomputed)).
Method in brief: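 Quantification of soluble protein used TMTpro 16plex LC-MS/MS, with channel sums equalised. Samples were the supernatant after 21,000xg for 90 min of pooled aliquots from K562 cells (2×10^6 cells/mL) treated with 10 μM compound for 30 min, heated for 3 min over 48°C-58°C, and extracted in PBS with 0.5% NP-40 at 4°C. Values, from duplicates, describe thermal stability against control samples on a log2 fold-change scale.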

UniProt Q8NAV1, sequence (Q8NAV1 whole entry, looked up): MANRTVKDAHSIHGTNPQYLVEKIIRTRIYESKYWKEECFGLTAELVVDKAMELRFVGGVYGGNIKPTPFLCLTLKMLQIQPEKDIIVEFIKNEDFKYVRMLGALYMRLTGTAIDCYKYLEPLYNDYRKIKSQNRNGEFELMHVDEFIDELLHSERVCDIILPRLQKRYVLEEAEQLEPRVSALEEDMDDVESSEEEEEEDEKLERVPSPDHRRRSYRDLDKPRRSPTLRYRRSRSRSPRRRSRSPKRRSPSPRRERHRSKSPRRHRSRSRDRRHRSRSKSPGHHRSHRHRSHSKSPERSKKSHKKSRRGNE
UniProt Q99460, sequence (Q99460 whole entry, looked up): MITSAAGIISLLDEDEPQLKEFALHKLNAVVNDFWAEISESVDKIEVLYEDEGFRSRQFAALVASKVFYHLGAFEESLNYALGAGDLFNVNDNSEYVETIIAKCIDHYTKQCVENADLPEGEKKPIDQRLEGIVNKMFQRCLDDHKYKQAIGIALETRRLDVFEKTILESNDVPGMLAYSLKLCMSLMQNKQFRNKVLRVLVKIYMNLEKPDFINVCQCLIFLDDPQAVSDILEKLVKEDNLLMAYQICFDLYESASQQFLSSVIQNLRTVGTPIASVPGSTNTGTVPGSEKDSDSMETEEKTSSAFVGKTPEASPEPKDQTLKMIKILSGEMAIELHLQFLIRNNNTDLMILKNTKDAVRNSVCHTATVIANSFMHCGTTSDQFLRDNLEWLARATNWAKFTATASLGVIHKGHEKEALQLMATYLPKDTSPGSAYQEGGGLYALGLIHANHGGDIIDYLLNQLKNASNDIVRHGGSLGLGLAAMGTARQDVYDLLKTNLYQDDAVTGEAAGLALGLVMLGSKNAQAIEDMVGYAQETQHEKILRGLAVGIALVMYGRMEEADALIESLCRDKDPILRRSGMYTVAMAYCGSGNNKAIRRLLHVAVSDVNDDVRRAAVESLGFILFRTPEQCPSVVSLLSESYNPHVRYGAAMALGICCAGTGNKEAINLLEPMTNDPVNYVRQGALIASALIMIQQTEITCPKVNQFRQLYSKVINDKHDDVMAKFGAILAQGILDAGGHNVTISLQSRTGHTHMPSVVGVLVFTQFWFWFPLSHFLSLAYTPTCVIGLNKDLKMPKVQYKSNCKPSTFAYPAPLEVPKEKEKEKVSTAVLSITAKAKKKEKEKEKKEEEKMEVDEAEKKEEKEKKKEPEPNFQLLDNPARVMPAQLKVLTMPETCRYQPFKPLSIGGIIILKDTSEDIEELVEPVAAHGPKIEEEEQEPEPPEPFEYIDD
UniProt Q15366, sequence (Q15366 whole entry, looked up): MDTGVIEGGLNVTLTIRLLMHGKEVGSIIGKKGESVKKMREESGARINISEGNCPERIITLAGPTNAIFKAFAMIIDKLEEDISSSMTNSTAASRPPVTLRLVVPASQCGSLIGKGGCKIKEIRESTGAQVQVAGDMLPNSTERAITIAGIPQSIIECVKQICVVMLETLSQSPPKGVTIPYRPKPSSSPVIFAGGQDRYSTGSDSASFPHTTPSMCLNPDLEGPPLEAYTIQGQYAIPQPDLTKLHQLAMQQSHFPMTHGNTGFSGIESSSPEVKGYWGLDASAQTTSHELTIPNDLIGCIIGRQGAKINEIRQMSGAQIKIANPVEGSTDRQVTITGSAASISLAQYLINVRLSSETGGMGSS
UniProt P0CAP2, sequence (P0CAP2 whole entry, looked up): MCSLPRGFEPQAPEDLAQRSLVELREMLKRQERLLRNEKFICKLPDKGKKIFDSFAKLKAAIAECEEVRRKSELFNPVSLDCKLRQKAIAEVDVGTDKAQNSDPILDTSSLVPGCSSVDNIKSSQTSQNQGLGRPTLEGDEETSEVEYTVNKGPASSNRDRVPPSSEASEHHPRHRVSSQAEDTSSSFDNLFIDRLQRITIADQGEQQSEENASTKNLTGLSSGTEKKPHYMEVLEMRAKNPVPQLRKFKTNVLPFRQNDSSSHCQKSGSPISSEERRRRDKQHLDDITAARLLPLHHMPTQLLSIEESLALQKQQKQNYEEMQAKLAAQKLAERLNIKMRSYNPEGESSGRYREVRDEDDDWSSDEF
UniProt Q15111, sequence (Q15111 whole entry, looked up): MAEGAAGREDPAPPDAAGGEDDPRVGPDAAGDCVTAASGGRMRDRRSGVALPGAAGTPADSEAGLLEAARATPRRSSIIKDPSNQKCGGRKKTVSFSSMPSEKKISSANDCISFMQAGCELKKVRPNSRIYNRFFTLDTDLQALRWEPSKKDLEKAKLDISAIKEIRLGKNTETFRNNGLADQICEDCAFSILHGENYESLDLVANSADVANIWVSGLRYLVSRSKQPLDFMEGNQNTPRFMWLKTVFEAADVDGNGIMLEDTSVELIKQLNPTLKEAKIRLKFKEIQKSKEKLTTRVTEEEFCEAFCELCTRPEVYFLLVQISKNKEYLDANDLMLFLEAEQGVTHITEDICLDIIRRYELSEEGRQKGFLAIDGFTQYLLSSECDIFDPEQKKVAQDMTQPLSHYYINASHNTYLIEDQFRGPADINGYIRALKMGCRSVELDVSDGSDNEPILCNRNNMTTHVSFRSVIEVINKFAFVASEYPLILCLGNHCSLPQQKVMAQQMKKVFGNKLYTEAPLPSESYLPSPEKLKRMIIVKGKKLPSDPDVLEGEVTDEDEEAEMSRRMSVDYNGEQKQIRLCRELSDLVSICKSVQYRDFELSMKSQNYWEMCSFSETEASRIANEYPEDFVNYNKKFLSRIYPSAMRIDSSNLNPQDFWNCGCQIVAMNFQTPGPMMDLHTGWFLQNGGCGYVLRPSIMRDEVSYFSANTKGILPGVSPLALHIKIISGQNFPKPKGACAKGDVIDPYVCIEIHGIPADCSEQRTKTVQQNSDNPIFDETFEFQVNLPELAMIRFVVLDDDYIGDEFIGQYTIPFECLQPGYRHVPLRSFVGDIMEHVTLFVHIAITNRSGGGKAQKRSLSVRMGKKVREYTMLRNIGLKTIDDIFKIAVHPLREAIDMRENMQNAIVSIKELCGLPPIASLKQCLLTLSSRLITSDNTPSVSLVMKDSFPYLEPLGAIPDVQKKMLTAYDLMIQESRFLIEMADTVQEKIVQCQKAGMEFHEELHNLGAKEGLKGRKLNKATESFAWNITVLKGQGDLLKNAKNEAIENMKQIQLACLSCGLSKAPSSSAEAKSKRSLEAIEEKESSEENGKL
UniProt P31321, sequence (P31321 whole entry, looked up): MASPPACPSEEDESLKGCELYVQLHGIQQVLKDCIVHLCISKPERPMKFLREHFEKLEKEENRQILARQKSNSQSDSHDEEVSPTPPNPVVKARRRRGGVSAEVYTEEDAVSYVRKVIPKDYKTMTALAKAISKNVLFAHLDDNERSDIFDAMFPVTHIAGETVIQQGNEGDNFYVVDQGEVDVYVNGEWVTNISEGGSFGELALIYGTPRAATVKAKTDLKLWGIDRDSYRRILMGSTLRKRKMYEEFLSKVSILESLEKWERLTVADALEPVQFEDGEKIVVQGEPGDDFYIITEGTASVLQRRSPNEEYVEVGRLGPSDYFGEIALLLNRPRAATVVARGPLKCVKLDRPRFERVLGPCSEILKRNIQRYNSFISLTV
UniProt P48426, sequence (P48426 whole entry, looked up): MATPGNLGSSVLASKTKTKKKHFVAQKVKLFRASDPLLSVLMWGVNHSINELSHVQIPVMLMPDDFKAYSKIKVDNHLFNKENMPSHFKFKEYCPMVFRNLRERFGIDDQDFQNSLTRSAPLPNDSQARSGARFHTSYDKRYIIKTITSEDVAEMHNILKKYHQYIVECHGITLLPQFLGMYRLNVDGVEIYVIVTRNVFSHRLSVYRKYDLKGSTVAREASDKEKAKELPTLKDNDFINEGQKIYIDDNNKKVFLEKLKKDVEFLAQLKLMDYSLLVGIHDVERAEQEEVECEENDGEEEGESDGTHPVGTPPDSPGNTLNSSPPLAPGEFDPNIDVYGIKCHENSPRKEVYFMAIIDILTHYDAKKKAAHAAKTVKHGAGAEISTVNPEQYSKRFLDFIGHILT
UniProt Q15257, sequence (Q15257 whole entry, looked up): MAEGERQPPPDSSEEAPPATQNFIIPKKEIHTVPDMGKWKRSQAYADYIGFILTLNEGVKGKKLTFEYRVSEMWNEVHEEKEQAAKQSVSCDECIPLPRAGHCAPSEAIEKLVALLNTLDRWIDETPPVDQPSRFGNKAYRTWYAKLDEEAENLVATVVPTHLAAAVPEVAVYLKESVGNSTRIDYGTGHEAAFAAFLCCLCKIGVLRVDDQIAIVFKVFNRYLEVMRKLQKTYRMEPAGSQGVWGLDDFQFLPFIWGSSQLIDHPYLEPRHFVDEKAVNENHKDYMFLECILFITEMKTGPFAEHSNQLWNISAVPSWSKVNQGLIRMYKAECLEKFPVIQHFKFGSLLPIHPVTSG
UniProt P54619, sequence (P54619 whole entry, looked up): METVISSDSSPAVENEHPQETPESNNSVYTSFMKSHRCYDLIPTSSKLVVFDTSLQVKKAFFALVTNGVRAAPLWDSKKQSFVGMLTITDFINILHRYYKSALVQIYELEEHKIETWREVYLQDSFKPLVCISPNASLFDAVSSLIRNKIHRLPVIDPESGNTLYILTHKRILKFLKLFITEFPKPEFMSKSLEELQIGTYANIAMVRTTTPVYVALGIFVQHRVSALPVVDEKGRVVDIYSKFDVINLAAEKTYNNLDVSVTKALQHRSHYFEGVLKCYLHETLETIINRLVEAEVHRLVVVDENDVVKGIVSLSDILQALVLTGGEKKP
UniProt O96011, sequence (O96011 whole entry, looked up, change not shown): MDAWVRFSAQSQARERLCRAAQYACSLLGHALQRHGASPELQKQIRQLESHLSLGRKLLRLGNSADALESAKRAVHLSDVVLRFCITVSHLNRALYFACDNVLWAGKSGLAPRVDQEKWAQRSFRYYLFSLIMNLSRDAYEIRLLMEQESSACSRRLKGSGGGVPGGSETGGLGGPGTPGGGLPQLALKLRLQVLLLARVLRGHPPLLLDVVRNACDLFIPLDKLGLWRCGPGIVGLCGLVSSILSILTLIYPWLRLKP
UniProt O60925, sequence (O60925 whole entry, looked up): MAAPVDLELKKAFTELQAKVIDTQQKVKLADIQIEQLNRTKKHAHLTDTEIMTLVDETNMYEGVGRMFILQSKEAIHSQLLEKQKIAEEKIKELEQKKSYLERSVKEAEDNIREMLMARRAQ

log2 fold change, inactive:
PTPA (UniProt Q15257) -0.013
PLSCR1 (UniProt O15162) 0.05
POLR2M (UniProt P0CAP2) -0.024
PEX11B (UniProt O96011) 0.041
PSMD1 (UniProt Q99460) -0.025
PLCB3 (UniProt Q01970) -0.07
PRKCD (UniProt Q05655) -0.001
PIR (UniProt O00625) -0.002
PFDN1 (UniProt O60925) -0.057
POLR3B (UniProt Q9NW08) -0.088
PPP2R5E (UniProt Q16537) 0.056
PRPF40A (UniProt O75400) -0.124
PC (UniProt P11498) 0.012
PCBP2 isoform 3 (UniProt Q15366) 0.01
PTTG1 (UniProt O95997) -0.093
POLR2K (UniProt P53803) 0.022
PAK4 (UniProt O96013) -0.03
PRPF38A (UniProt Q8NAV1) 0.018
PRKACA (UniProt P17612) 0.047
POLR3K (UniProt Q9Y2Y1) 0.031
PRKAR1B (UniProt P31321) -0.077
PRPF3 (UniProt O43395) 0.053
PLCL1 (UniProt Q15111) -0.376
PI4K2A (UniProt Q9BTU6) 0.046
PELP1 (UniProt Q8IZL8) 0.08
PDE12 (UniProt Q6L8Q7) 0.026
PRKAA1 isoform 2 (UniProt Q13131) 0.012
PDE4A (UniProt P27815) -0.148
PDCD6IP (UniProt Q8WUM4) -0.122
PCBP1 (UniProt Q15365) 0.002
PRKAG1 isoform 3 (UniProt P54619) 0.045
PPP6R1 (UniProt Q9UPN7) 0.033
PIK3CB (UniProt P42338) 0.004
PIK3C3 (UniProt Q8NEB9) 0.06
PIP4K2A (UniProt P48426) -0.013
